Experimental data taken from PubChem BioAssay AID1117319 (Southern Research Institute, 2015).
Several values for one entry are separate records, joined by “and”; a condition that tells them apart may be missing. Identical values can stand only once. Screen size: about 260,000 compounds; about 1,500 (0.58%) were called active. Roughly 5% stayed inconclusive and do not appear here.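 Rule for the calls: active = inhibition above a set limit at one or more doses, reproduced on every date tested; inconclusive = results disagree between test dates, or hit never tested in dose response; inactive = the rest.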 A selection follows. Measured potencies and affinities stand elsewhere.

These compounds were tested against Virion infectivity factor (Human immunodeficiency virus type 1 group M subtype B (isolate BH10)) + Virion infectivity factor (Human immunodeficiency virus type 1 group M subtype B (isolate BRU/LAI)) + Virion infectivity factor (Human immunodeficiency virus type 1 group M subtype B (isolate PCV12)) + Virion infectivity factor (Human immunodeficiency virus type 1 group M subtype B (isolate HXB2)) + DNA dC->dU-editing enzyme APOBEC-3G (Homo sapiens) (UniProt P69720+P69721+P69722+P69723+Q9HC16) (assay: HIV-1 Vif–A3G interaction blockers – biochemical, TR-FRET, GST-Vif 1-94, biotin-A3G peptide, dose response retest, primary screen (AID 1117319;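 note: Vif residues 1-94 fused to GST binding biotinylated APOBEC3G peptide 110-148; 0% = full assay without inhibitor and 100% = GST in place of GST-Vif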)). Details: TR-FRET GST-Vif / biotin-A3G peptide binding; hits give high values.

inhibition, inactive:
COc1ccc(C)cc1S(=O)(=O)NCC(c1ccco1)N1CCc2ccccc2C1 (centres undefined) -3.21%, N#CC1=C(N)OC2=C(C(=O)CC(c3ccco3)C2)C1c1ccc(OCc2c(F)cccc2Cl)cc1 (centres undefined) 13.6% and 14.7%, COc1cccc(C2C(C#N)=C(N)OC3=C2C(=O)CCC3)c1OC(=O)c1ccco1 (centres undefined) 22.1%, Cc1ccc(NC(=O)C(C)Sc2nc(-c3ccccc3)cc(=O)[nH]2)cc1 (centres undefined) -0.75%, O=C1C=C(c2ccccc2)C(c2ccccc2)C1 (centres undefined) 0.24%, COc1ccc(C(=O)N2CCN(c3cccc(Cl)c3)CC2)cc1 -2.36%, COc1ccc(N2CCN(C(=O)c3ccc(C)cc3Cl)CC2)cc1 6.52%, COc1ccc(S(=O)(=O)N2CCN(C(=O)c3c(-c4ccccc4)noc3C)CC2)cc1 0.45%, COc1ccc(N2CCN(C(=O)COc3ccc4ccccc4c3)CC2)cc1 2.55%, Cc1onc(-c2ccccc2Cl)c1C(=O)N1CCN(c2ccccc2)CC1 -3.16%, Cc1onc(-c2ccccc2Cl)c1C(=O)N1CCCC1 -6.38%, O=C(COc1ccccc1)N1CCN(c2ccccc2)CC1 10.3%, COc1ccc(N2CCN(C(=O)COC(=O)c3c(-c4ccccc4)noc3C)CC2)cc1 -5.58%, CCS(=O)(=O)N1CCC(C(=O)NC2CCCCCCC2)CC1 1.17%, Cc1cc(C(=O)N2CCN(S(=O)(=O)c3ccc(C)c(C)c3)CC2)no1 3.5%, COc1ccc(C)cc1NC(=O)c1cnc2scc(C)n2c1=O -5.79%, COc1ccc2cc(C3CC(c4cccs4)=NN3S(C)(=O)=O)c(Cl)nc2c1 (centres undefined) -0.38%, COc1ccc2[nH]c(C(=O)NCc3ccccc3)c(C)c2c1 1.63%, Cc1ccc(NS(=O)(=O)c2csc(C(N)=O)c2)cc1C -5.43%, CN(CC(=O)NCCc1ccc(S(N)(=O)=O)cc1)Cc1ccc(Cl)cc1Cl 4.74%, Cc1cc([N+](=O)[O-])nn1CC(=O)N1CCc2ccccc2C1 -2.29%, Cc1ccc(C)c(NC(=O)CN(C)C(=O)Cc2coc3cc(C)c(C)cc23)c1 0.3%, O=C(COC(=O)c1cnccn1)Nc1cc(S(=O)(=O)N2CCOCC2)ccc1Cl -11.1%, c1ccc(Nc2c(-c3ccco3)nc3ccccn23)cc1 -2.7%, Cc1cc([N+](=O)[O-])c(C)cc1-c1ccc(/C=N/n2cnnc2)o1 1.64%, O=[N+]([O-])c1cc(-c2ccc(/C=N/n3cnnc3)o2)ccc1Cl 6.34%, O=[N+]([O-])c1ccc(-c2ccc(/C=N/c3c(-c4ccco4)nc4ccccn34)o2)cc1 7.55%, O=[N+]([O-])c1ccc(-c2ccc(C=Nc3cccc4ccccc34)o2)cc1 3.05%, CN(C)c1ccc(-c2nc3ccccn3c2/N=C/c2ccc(Br)cc2)cc1 6.4%, COc1cc(-c2nc3ccccn3c2/N=C/c2cc(OC)c(O)cc2Cl)ccc1O 22.2%, Cc1ccc(Nc2c(-c3ccco3)nc3ccccn23)cc1 12%, COc1cc2[nH]c(=S)n(Cc3cccs3)c(=O)c2cc1OC -5.73%, Cc1cc(C)cc(OCC(=O)NN2C(=O)c3ccccc3C2=O)c1 2.37%, Cc1ccc(N(CC(=O)NC(C)(C)C)C(=O)CS(=O)CC(=O)Nc2ccc(F)cc2)cc1 (centres undefined) 10.4%, CCN(CC(=O)Nc1ccc(OC)cc1)C(=O)c1ccc2c(c1)NC(=O)C(C)S2 (centres undefined) 6.39%, COc1cccc(C(=O)N2CCN(C(=O)c3cccc4ccccc34)CC2)c1OC 1.56%, CSC1=N/C(=C\c2ccccc2)C(=O)N1C 4.78%, O=C(CN1C(=O)S/C(=C/c2ccccn2)C1=O)N1CCOCC1 2.37%, CCCCCn1c(=NC(=O)c2ccco2)c(C(=O)OCC)cc2c(=O)n3ccccc3nc21 4.41% and -0.06%, COc1cc(-c2nnc(NC(=O)CCS(=O)(=O)c3ccccc3)o2)cc(OC)c1OC 2.37%, O=C(O)Cn1cc(/C=C2/NC(=O)N(c3ccc(Cl)cc3)C2=O)c2ccccc21 -2.83%, O=C1c2cccnc2C(=O)N1Cc1ccco1 7.44%, O=C(O)Cn1cc(/C=C2\SC(=O)N(c3ccccc3)C2=O)c2ccccc21 -7.51%, Cc1cc(/C=C2/C(=O)NN(c3ccccc3)C2=O)c(C)n1-c1ccc(O)cc1 -5.99%, Cc1cc(/C=C2\SC(=S)N(Cc3ccco3)C2=O)c(C)n1-c1ccccc1 3.57%, Cn1cccc1/C=C1\SC(=S)N(NC(=O)c2ccc(F)cc2)C1=O 14.3%, CC1(C)CC(=O)C2=C(C1)N(Cc1ccco1)C(=O)NC2(C(F)(F)F)C(F)(F)F -1.11%, O=C1CNC(=S)N1Cc1ccc(F)cc1 5.9%, CNC(=O)C[C@H]1C(=O)N(C2CCCCC2)C[C@@H]1C 8.77%, COCCn1c(C)cc(/C=C(\C#N)C(=O)OCC(=O)N(C)c2c(N)n(Cc3ccccc3)c(=O)[nH]c2=O)c1C 10.7%, N#Cc1c(F)cccc1NCc1cccs1 -3.38%, Cc1nc(C)c(C(=O)C2=C(O)C(=O)N(CCCn3ccnc3)C2c2ccc(Cl)cc2)s1 (centres undefined) 0.13%, COc1ccc(-c2cc(C(=O)N3CCC3)c3ccccc3n2)cc1OC -14.9%, Cc1ccc(C(=O)O)c(C(=O)Nc2nc3ccccc3s2)c1 -4.97%, O=C(/C=C/c1cccs1)Nc1ccc(N2CCOCC2)c(S(=O)(=O)Nc2ccccc2Cl)c1 -5.05%, Cc1ccc(/C=C2/NC(=O)N(Cc3ccccc3)C2=O)s1 3.49%, Cn1cccc1/C=C1\SC(=Nc2ccccc2)NC1=O -5.03%, COc1cccc(OCCn2cccc2/C=C2/C(=N)N3OC(C)=CC3=NC2=O)c1 1.07%, Cn1c(=O)n(C)c2cc(/C=C3/NC(=O)N(Cc4ccccc4)C3=O)ccc21 -1.59%, O=C1N/C(=C/c2cccn2-c2ccc(F)cc2)C(=O)N1Cc1ccccc1 6.05%, O=Cc1cccn1-c1ccc2ccccc2c1 -0.71%, CC1=CC2=NC(=O)/C(=C\c3cccn3CCOc3cccc(C)c3)C(=N)N2O1 -1.97%, O=C1Nc2ccccc2/C1=C\c1cccn1-c1ccc(OC(F)(F)F)cc1 5.25%, O=C(COC(=O)c1ccccc1Sc1ccc(C(F)(F)F)cc1[N+](=O)[O-])NC(=O)NC1CCCC1 -2.59%, CCCN1C(=O)/C(=c2\sc3nc(=O)c(Cc4ccc(C)cc4)nn3c2=O)c2ccccc21 1.89%, CC1(C(=O)O)CCC(C(=O)NNC(=O)c2ccccc2O)C1(C)C (centres undefined) -0.63%, COc1cc(/C=C2\SC(=O)N(CCNC(=O)c3c(C)noc3C)C2=O)cc(OC)c1OC -5.96%, Cc1ccc(S(=O)(=O)N2CCOCC2)cc1NC(=O)COC(=O)c1ccc2c(c1)OCCO2 -7.03%, O=C1N/C(=C/c2cccn2-c2ccc(F)cc2)C(=O)N1Cc1ccccc1F 5.17%, O=C1N/C(=C/c2cccn2-c2ccccc2)C(=O)N1Cc1ccc(F)cc1 15.6%, COc1ccc(NC(=O)CN(C)C(=O)C2CC(=O)N(c3cccc4ccccc34)C2)cc1 (centres undefined) 2.19%, COc1cc2c(cc1OC)C(c1cccc(OC)c1OC)CC(=O)N2 (centres undefined) 2.22%, COc1cc(C2CC(=O)Nc3cc(C)c(C)cc32)cc(OC)c1OC (centres undefined) -9.63%, CC(C)(C)NC(=O)C(c1ccncc1)N(C(=O)CNC(=O)c1ccco1)c1ccc(F)cc1 (centres undefined) 5.09%, O=C(NCC(=O)N(c1ccc2c(c1)OCO2)C(C(=O)NC1CCCC1)c1ccncc1)c1ccco1 (centres undefined) 21.4%, COc1cccc(NC(=O)CN(C)C(=O)CCCc2nc3ccccc3c(=O)[nH]2)c1 4.69%, CCCCCOc1ccc(C2NC(=O)NC2=O)cc1 (centres undefined) 0.64%, CCN(c1ccc(OC)cc1)S(=O)(=O)c1nnc(NC(=O)COc2ccccc2)s1 6.53%, O=C(CN1C(=O)CCSc2ccccc21)Nc1ccc2c(c1)OCCO2 4.27%, COC(=O)c1ccc(COc2ccccc2/C=C(\C#N)C(=O)Nc2c(C)cccc2C)cc1 -2.89%, COC(=O)c1ccc(COc2ccccc2/C=C(\C#N)C(=O)Nc2ccc(C)cc2)cc1 -4.01%, COCCNC(=O)C1(C)Oc2ccccc2NC1=O (centres undefined) 1.83%, Cc1oc(-c2ccccc2F)nc1CS(=O)(=O)CC(=O)N1CCN(Cc2ccccc2)CC1 5.89%, CCOC(=O)CN(C(=O)CSc1nnc(COc2ccc(OC)cc2)n1C)c1ccccc1 0.19%, COc1ccc(-c2nnn(CC(=O)c3ccc4c(c3)OCCO4)n2)cc1OC 21.5%, CCOc1ccc(-c2nnn(CC(=O)c3ccc4c(c3)OCCO4)n2)cc1 -11.1%, CN(C)c1ccc(CNC(=O)C2CCN(S(=O)(=O)c3ccc4c(c3)oc(=O)n4C)CC2)cc1 -3.31%, COc1ccc2c3c(cccc13)OCC2=O 24.2%, CCC1=NNc2cccc3c(OC)ccc1c23 10.8%
